Sampled rows, rich in hits. Any-hit rate of the full collection: about 2.2%.
LDHA inh: blocks human lactate dehydrogenase A; P00338; purified LDHA, NADH/diaphorase-resazurin fluorescence; stronger effect = lower value; activity change, % (values are at about 110 or 230 µM); 480,000 tested, 0.15% active; AID 1347041; in the data active = activity change below about -30%; inconclusive = mostly about -25% to -30%;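 also: plate controls were DMSO wells for no effect and wells without enzyme for full effect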
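Remaining NADH was detected by diaphorase (0.133 mg/mL) converting 37 µM resazurin to fluorescent resorufin, read at 0 and 20 minutes. The preceding 5-minute room-temperature reaction used 2 nM LDHA, 0.2 mM sodium pyruvate and 0.06 mM NADH at pH 7.4.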
HepG2 viability: HepG2 cytotoxicity, counter-screen for TGF-b inhibitors. HepG2 CAGA-GFP viability, ATP luminescence, 18 h. Potency, µM (titrated, usually from 46.1 µM), for inactives: top-dose activity change, negative = cytotoxicity, actives largely listed as cytotoxic. 410,000 tested, 0.76% active. AID 588856; also: potency is read from the fitted curve at half-maximal effect
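HepG2 CAGA-GFP cells (1000/well, DMEM with 1% FBS) received compound, then TGF-beta at 500 pg/mL final, and were incubated 18 hours at 37 degrees C. Viability was read by CellTiter-Glo luminescence. Media-only wells were set as complete cell-killing and DMSO as no toxicity.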
ATXN viability: viability counter-screen for ATXN expression inhibitors; S2 cells (HEK-293 line with an ATXN2-luciferase reporter) viability, CellTiter-Fluor protease fluorescence, 24 h; Potency, µM (titrated, usually from 56.7 µM), most hits filed as cytotoxic; 400,000 tested, 0.49% active; also: potency is read from the fitted curve at half-maximal effect; nearly all actives have a fitted effect of over 40% in size
ATXN2 expr inh: reduces ATXN2 reporter expression in HEK-293 cells; 360,000 tested, 0.72% active; HEK-293 ATXN2-luciferase reporter, luminescence, 24 h; Potency, µM (doses to about 57 µM), for inactives: at the top dose activity change, negative = inhibition, hits mostly inhibitors; AID 1745845; also: potency is read from the fitted curve at half-maximal effect; % is scaled to controls: 0 for no effect and ±100 for the full control effect; nearly all actives have a fitted effect of over 55% in size
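qHTS (up to 57 uM final) was run with 24 h compound exposure of reporter cells at 37 °C. Each well was multiplexed: SteadyGlo luminescence measured ATXN2-luciferase expression after a fluorogenic Gly-Phe-AFC viability readout (25 uM final).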
IDH1 R132H inh: human IDH1 R132H inhibition; O75874; IDH1-R132H enzyme, NADPH consumption, diaphorase/resazurin fluorescence; Potency, µM (highest dose often 76.6 µM), inactives show at the top dose activity change, negative = inhibition, usual class: inhibitors; 390,000 tested, 0.093% active; AID 602179; also: potency is read from the fitted curve at half-maximal effect; % is scaled to controls: 0 for no effect and ±100 for the full control effect; nearly all actives have a fitted effect of over 65% in size
Target sequence (O75874 whole entry R132H, stated change not applied): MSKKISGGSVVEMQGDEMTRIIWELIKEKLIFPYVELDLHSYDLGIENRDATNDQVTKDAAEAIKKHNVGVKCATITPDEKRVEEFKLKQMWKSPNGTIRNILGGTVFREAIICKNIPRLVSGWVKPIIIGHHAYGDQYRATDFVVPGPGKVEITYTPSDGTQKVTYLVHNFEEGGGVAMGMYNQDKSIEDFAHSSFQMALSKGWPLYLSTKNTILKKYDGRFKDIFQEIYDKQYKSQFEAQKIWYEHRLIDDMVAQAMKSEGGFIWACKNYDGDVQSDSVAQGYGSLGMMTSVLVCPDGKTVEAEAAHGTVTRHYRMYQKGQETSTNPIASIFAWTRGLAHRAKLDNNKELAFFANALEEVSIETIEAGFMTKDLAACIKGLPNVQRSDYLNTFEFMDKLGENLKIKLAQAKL
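IDH1-R132H (0.5 ug/mL) preincubated 30 min with compound, then NADPH (0.016 mM) and alpha-KG (2 mM) added; 80 min at RT, pH 7.5. Remaining NADPH coupled via diaphorase/resazurin to fluorescence (540/590 nm); concentration-response curves normalized to no-enzyme control.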
TGFb SMAD3 inh: TGF-b pathway inhibition; HepG2 CAGA-GFP TGF-b/SMAD3 reporter, GFP fluorescence, 18 h; TGF-beta stimulated, 500 pg/mL final; 410,000 tested, 1.2% active; Potency, µM (titrated, usually from 46.1 µM), for inactives: at the top dose activity, negative = inhibition, usual class: inhibitors; also: potency is read from the fitted curve at half-maximal effect; % is scaled to controls: 0 for no effect and ±100 for the full control effect; nearly all actives have a fitted effect of over 65% in size
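GFP signal (ex488/em500-530) from TGF-beta-stimulated HEPG2 CAGA-GFP cells, 500 pg/mL final, 18 h at 37 degrees C in DMEM plus 1% FBS, normalized to unstimulated and DMSO-stimulated controls.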
An asterisk follows results filed as active; i = inactive; ? = inconclusive; / = not tested or not shown; [ ] = another dose, or the depositor's remark. Unless noted, calls follow the shape of the dose curve; as a rule, active = well fitted curve in the direction sought with a large enough effect; inconclusive = small, poorly fitted or top-dose-only effect, or another doubt; inactive = no such curve, though single readings can be large; an effect the other way counts as inactive or inconclusive.

SMILES | LDHA inh | HepG2 viability | ATXN viability | ATXN2 expr inh | IDH1 R132H inh | TGFb SMAD3 inh
CS(=O)c1nc(-c2ccc(Br)cc2)cc(-c2ccccc2)c1C#N (centres undefined) | -9 | -7% | 20µM* | 13µM* | -7% | -8%
CCOc1ccc(NC(=O)c2c(NCc3cc(OC)c(OC)cc3OC)sc3c2CCCC3)cc1 | 4 | -45% | ? | -23% | 0% | ?
CCOC1=C2[C@H](c3cccs3)N(S(=O)(=O)c3ccc(C)cc3)C[C@H]2n2c(=O)n(-c3ccccc3)c(=O)n2C1 | -11 | -10% | i | 2% | / | -26%
CCn1c2ccccc2c2nnc(SCCCn3c(=O)[nH]c4ccccc43)nc21 | -1 | 3% | 20µM* | ? | 4% | -2%
COC(=O)c1cc(=O)n(Cc2cccs2)c(=Nc2ccc(F)cc2)s1 | -1 | -73% | 27µM* | 21µM* | 2% | ?
CCN(CC)C(=O)c1cccc(-c2csc(C(C)(O)c3cccc(F)c3)n2)c1 (centres undefined) | -7 | -19% | ? | 28µM* | / | ?
CCOC(=O)c1c(CSC(=N)N)n(-c2ccc(Br)cc2)c2cc(Br)c(OC(C)=O)cc12 | -8 | -19% | i | 11% | 0% | 10%
CC[C@]12c3[nH]c4ccc(Cl)cc4c3CCN1C(=O)[C@@H](CC(=O)NCc1ccco1)C[C@@H]2C(=O)N1CCN(C(=O)C2CC2)CC1 | -17 | -15% | i | 4% | -4% | ?
COc1cccc(NC(=S)N2CCC(c3ccc(C)cc3)C2)c1 (centres undefined) | -4 | -26% | i | 30% | 2% | -16%
CCN=C(N/N=C/c1ccc([N+](=O)[O-])cc1)SC | -110* | -18% | i | 13% | 7% | -15%
Cc1ccc(SC[C@H](C)CN2CC[C@H](C)CCC2=O)cc1 | 1 | -27% | ? | -16% | 7% | -30%
O=C(O)CN1CCCCC1 | -8 | -7% | i | 10% | 4% | 7%
Cc1occc(=O)c1OC(=O)Nc1ccc(Cl)c(Cl)c1 | 1 | -66% | ? | -5% | 0% | 10µM*
NC(=O)c1ccc(CSc2cccc[n+]2[O-])cc1 | 2 | / | / | / | / | /
Cc1ccc(S(=O)(=O)/C(C#N)=C/c2c(N3CCC(C(N)=O)CC3)nc3c(C)cccn3c2=O)cc1 | 5 | 5% | i | 1% | ? | -2%
COC(=O)c1ccc(C(=O)Nc2ccc(C(C)C)cc2N)cc1 | -6 | 0% | i | 19% | -2% | 0%
NC(=O)COC(=O)c1ccc(Cl)c(S(=O)(=O)N(Cc2ccccc2)c2ccc(Cl)cc2)c1 | -1 | 1% | i | 8%[11.3 µM] | -8% | 16µM*
CCOC(=O)Cn1c(=N)n(CCOc2ccc3ccccc3c2)c2ccccc21 | 6 | -100% | ? | -23% | 7% | 11µM*
Cc1ccc(CNC(=O)[C@H](Cc2ccccc2)NC(=O)C2CCNCC2)cc1 | -15 | 2% | i | 22% | -27% | -13%
Cc1ccc(-n2cc(CNCCc3ncc(C)[nH]3)c(-c3ccc(F)cc3)n2)cc1 | 2 | -102% | ? | 25µM* | 9% | ?
O=c1c2[nH]c3ccc(F)cc3c2ncn1Cc1ccncc1 | -10 | -4% | i | -3% | -6% | 11%
COC1=C(c2ccccc2)C(=O)c2ccccc2C1=O | 21 | 22µM* | / | ? | 4% | 11µM*
Cn1nc(-c2ccc(Cl)cc2)nc2c(=O)n(C)c(=O)nc1-2 | 25 | 1.3µM* | / | / | / | 1µM*
Cn1c(COc2ccc3ccccc3c2)nnc1SCC(=O)O | -7 | -3% | ? | -11% | 1% | 1%
C#CCOCCOCCOCCNc1nc(N2CCN(C(=O)CCCCCCCCCCNC(=O)[C@H](CCCCN)n3cc(C)nn3)CC2)nc(N2CCN(C(=O)CCCCCCCCCCNC(=O)[C@@H]([C@H](C)O)n3cc(C)nn3)CC2)n1 | -2 | -41% | / | ? | -2% | ?
Cc1ccc(C(=O)Nc2nc3nc(C)cc(=O)n3[nH]2)cc1 | -70* | -3% | / | / | -8% | -43%
Cc1ccc(-c2noc(CCC(=O)NCCN3CCN(Cc4ccccc4)CC3)n2)cc1 | 0 | 1.3µM* | i | -24% | 7% | 22%
